Results taken from the supplement of paper PMC8371130.
Counter-ions that a name gives are not always drawn.

Tested on: HL-1
Test: relative cell viability (CellTiter-Glo) vs DMSO control (% of DMSO control); higher = more viable cells
Outline: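 Compounds at 40, 200, 1000 or 5000 nM in 0.01% DMSO were added to HL-1 mouse atrial cardiomyocytes plated at 1000 cells per well in 384-well plates. The next day, cells were exposed to 1% O2 for 48 h and then reoxygenated for 24 h, or left in normoxia for the same time. Viability was read with CellTiter-Glo luminescence and normalised to vehicle-treated controls.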

[1] = oxygen condition: hypoxia 48 h (1% O2) + reoxygenation 24 h, 40 nM
[2] = oxygen condition: hypoxia 48 h (1% O2) + reoxygenation 24 h, 200 nM
[3] = oxygen condition: hypoxia 48 h (1% O2) + reoxygenation 24 h, 1000 nM
[4] = oxygen condition: hypoxia 48 h (1% O2) + reoxygenation 24 h, 5000 nM
[5] = oxygen condition: normoxia 72 h, 40 nM
[6] = oxygen condition: normoxia 72 h, 200 nM
[7] = oxygen condition: normoxia 72 h, 1000 nM
[8] = oxygen condition: normoxia 72 h, 5000 nM

Compound | relative cell viability [1] | relative cell viability [2] | relative cell viability [3] | relative cell viability [4] | relative cell viability [5] | relative cell viability [6] | relative cell viability [7] | relative cell viability [8]
CCN(CC)C(=O)/C(C#N)=C/c1cc(O)c(O)c([N+](=O)[O-])c1 [Entacapone] | 101 | 105 | 103 | 108 | 100 | 111 | 103 | 114
CCCCCOC(=O)Nc1nc(=O)n([C@@H]2O[C@H](C)[C@@H](O)[C@H]2O)cc1F [Capecitabine] | 104 | 94.1 | 106 | 119 | 105 | 113 | 119 | 129
NC(CO)C(=O)NNCc1ccc(O)c(O)c1O (stereo not drawn) [Benserazide] | 107 | 101 | 111 | 110 | 97.3 | 104 | 102 | 107
CCc1ccc(CCOc2ccc(CC3SC(=O)NC3=O)cc2)nc1 (stereo not drawn) [Pioglitazone] | 109 | 110 | 114 | 116 | 104 | 107 | 117 | 120
COc1ccc2c(c1OC)C(=O)O[C@@H]2[C@H]1c2c(cc3c(c2OC)OCO3)CCN1C [Noscapine HCl] | 97.5 | 98 | 99.1 | 103 | 94.9 | 106 | 104 | 109
CCOc1nc2cccc(C(=O)O)c2n1Cc1ccc(-c2ccccc2-c2noc(=O)[nH]2)cc1 [Azilsartan] | 104 | 108 | 111 | 115 | 109 | 110 | 114 | 111
CC=CC1=C(C(=O)O)N2C(=O)[C@@H](NC(=O)[C@H](N)c3ccc(O)cc3)[C@H]2SC1 [Cefprozil hydrate] | 95.4 | 104 | 105 | 104 | 102 | 103 | 100 | 107
CC(=O)/N=c1/sc(S(N)(=O)=O)nn1C [Methazolamide] | 100 | 109 | 108 | 109 | 110 | 105 | 99.7 | 108
CCOC(=O)[C@H](CCc1ccccc1)N[C@@H](C)C(=O)N1[C@H](C(=O)O)C[C@@H]2CCC[C@@H]21 [Ramipril] | 100 | 115 | 113 | 123 | 112 | 105 | 117 | 116
C[C@@H](CN1CC(=O)NC(=O)C1)N1CC(=O)NC(=O)C1 [Dexrazoxane Hydrochloride] | 98.2 | 105 | 104 | 106 | 101 | 96.3 | 92.8 | 94.8
CCCc1nc2c(C)cc(-c3nc4ccccc4n3C)cc2n1Cc1ccc(-c2ccccc2C(=O)O)cc1 [Telmisartan] | 107 | 102 | 105 | 101 | 105 | 104 | 107 | 109
Cc1cccc(C)c1NC(=O)C1CCCCN1C (stereo not drawn) [Mepivacaine HCl] | 102 | 99.8 | 121 | 105 | 102 | 110 | 111 | 111
N#Cc1ccc(C(c2ccc(C#N)cc2)n2cncn2)cc1 [Letrozole] | 103 | 105 | 109 | 104 | 107 | 110 | 105 | 110
CN(C(=O)CN(CCO)CC(=O)N(C)C(C)(C)Cc1ccccc1)C(C)(C)Cc1ccccc1 [Oxethazaine] | 102 | 103 | 106 | 115 | 99.2 | 103 | 97.9 | 128
NS(=O)(=O)c1cc(C(=O)O)c(NCc2ccco2)cc1Cl [Furosemide] | 116 | 105 | 108 | 112 | 106 | 101 | 111 | 106
NC[C@H](O)c1ccc(O)c(O)c1 [Noradrenaline bitartrate monohydrate] | 105 | 104 | 104 | 111 | 98.9 | 99.7 | 113 | 109
Cc1ccccc1C(=O)Nc1ccc(C(=O)N2CCCC(O)c3cc(Cl)ccc32)c(C)c1 (stereo not drawn) [Tolvaptan] | 97.3 | 104 | 104 | 110 | 96.7 | 104 | 106 | 108
NS(=O)(=O)c1cc2c(cc1Cl)NCNS2(=O)=O [Hydrochlorothiazide] | 103 | 106 | 110 | 106 | 110 | 107 | 107 | 115
COc1ccc(-c2nc3cc(C4=NNC(=O)CC4C)ccc3[nH]2)cc1 (stereo not drawn) [Pimobendan] | 107 | 108 | 99.1 | 109 | 109 | 102 | 114 | 111
CN1CCN2c3ccccc3Cc3ccccc3C2C1 (stereo not drawn) [Mianserin hydrochloride] | 74.7 | 97.7 | 84 | 107 | 63.6 | 92.5 | 98.1 | 111
[I-].[K+] [Potassium iodide] | 103 | 104 | 102 | 108 | 106 | 104 | 106 | 109
